High-throughput results from PubChem BioAssay.
Pol beta inh: blocks human DNA polymerase beta activity; 340,000 tested, 1.3% active; AID 485314; Pol beta primer extension/strand displacement, fluorescence kinetic; Potency, µM (doses to about 114 µM), for the others: at the highest dose activity change, negative = inhibition, most hits filed as inhibitors; P06746; further: potency means the concentration at half of the fitted maximal effect; on the % scale 0 is the no-effect control and ±100 the full control effect
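Human Pol beta at 10 nM; strand-displacement substrate 50 nM final. Compound exposure 15 min at room temperature before start, reaction 10 min at room temperature.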
POLH inh: inhibitors of human DNA polymerase eta; Q9Y253; recombinant Pol eta, fluorescent DNA replication assay; Potency, µM (series often up to 114 µM), for inactives: top-dose activity change, negative = inhibition, hits mostly inhibitors; 390,000 tested, 1.2% active; AID 588591; further: potency means the concentration at half of the fitted maximal effect; on the % scale 0 is the no-effect control and ±100 the full control effect
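Fluorescent replication assay: 50 nM final substrate added after a 15 min room-temperature compound preincubation with 10 nM enzyme. Signal taken at 0 min and again at 10 min.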
POLK inh: DNA polymerase kappa (human) inhibition. purified Pol kappa, fluorescent DNA synthesis assay, 10 min. Potency, µM (titrated, usually from 107 µM), for the others: at the highest dose activity, negative = inhibition, actives largely listed as inhibitors. 400,000 tested, 0.53% active. AID 588579; further: potency means the concentration at half of the fitted maximal effect; on the % scale 0 is the no-effect control and ±100 the full control effect
Target sequence (Q9UBT6 whole entry, looked up): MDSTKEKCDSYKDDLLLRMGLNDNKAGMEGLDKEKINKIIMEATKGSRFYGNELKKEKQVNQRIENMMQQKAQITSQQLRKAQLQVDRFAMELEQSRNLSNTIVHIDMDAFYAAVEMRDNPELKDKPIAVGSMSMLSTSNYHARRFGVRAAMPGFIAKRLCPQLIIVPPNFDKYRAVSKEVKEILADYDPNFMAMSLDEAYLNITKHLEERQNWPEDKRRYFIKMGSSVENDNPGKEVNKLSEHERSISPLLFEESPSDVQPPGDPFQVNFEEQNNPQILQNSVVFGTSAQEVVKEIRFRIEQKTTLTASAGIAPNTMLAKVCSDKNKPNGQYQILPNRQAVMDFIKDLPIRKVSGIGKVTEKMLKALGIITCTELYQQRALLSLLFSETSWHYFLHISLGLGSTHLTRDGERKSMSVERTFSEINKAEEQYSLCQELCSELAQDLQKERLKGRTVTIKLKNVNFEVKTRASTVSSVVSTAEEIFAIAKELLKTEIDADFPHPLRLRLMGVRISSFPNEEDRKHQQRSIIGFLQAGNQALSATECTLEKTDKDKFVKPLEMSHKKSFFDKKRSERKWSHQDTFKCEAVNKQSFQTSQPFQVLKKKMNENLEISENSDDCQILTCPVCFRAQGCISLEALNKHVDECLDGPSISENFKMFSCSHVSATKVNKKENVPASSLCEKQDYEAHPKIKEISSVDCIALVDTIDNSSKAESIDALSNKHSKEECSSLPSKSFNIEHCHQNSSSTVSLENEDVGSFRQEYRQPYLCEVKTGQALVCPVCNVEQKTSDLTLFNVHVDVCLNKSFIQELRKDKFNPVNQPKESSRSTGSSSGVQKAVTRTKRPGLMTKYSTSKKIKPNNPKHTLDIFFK
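10 nM Pol kappa preincubated 15 min at room temperature with compounds, then reaction started with substrate at 50 nM final. Fluorescence read kinetically at 0 and 10 min; buffer-only wells served as negative control.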
PI5P4Ka inh: inhibitors of human PI5P4K alpha | PI5P4Kalpha enzyme, ADP-Glo luminescence, 60 min; active compounds read low | max response, % | P48426 | AID 652105 | 330,000 tested, 1.2% active; active means max response of -50% or lower; inconclusive means between -30% and -50%; inactive means -30% or higher; further: value at the top dose of about 77 µM; on the % scale 0 is the no-effect control and ±100 the full control effect
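Enzyme plus substrate dispensed, test compounds pinned in, then ATP (5 microM final) added. After 60 min at RT, ADP-Glo reagent 1 for 45 min and reagent 2 for 30 min preceded luminescence imaging.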
WRN helicase inh: blocks human WRN helicase; Q14191; WRN helicase unwinding, fluorescent forked duplex, kinetic; Potency, µM (series often up to 114 µM), inactives show at the top dose activity change, negative = inhibition, usual class: inhibitors; 360,000 tested, 0.46% active; AID 651768; further: potency means the concentration at half of the fitted maximal effect; on the % scale 0 is the no-effect control and ±100 the full control effect; nearly all actives have a fitted effect of over 55% in size
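WRN at 20 nM final preincubated with compound 15 min at room temperature; reaction started with 100 nM fluorophore/quencher forked duplex oligonucleotide and 2 mM ATP final. Unwinding followed kinetically by red fluorescence (ex 525, em 598 nm).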
Pol iota inh: DNA polymerase iota (human) inhibition. Pol iota fluorescent replication assay, 10 min. Potency, µM (top dose mostly 115 µM), for inactives: top-dose activity, negative = inhibition, most hits filed as inhibitors. 390,000 tested, 1% active; further: potency means the concentration at half of the fitted maximal effect
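Fluorescent replication assay read twice, at 0 min and 10 min after adding 50 nM (final) substrate. Enzyme (10 nM) and compounds were first incubated 15 min at room temperature; enzyme-free buffer wells were negative controls.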
* marks the source's active call; other numbers are inactive results; ? = inconclusive; . = no result given; ! = repeats disagree; [ ] = another dose, or the depositor's remark. The list is not random: actives were taken first. Their share in the collection is about 2.8%. Unless noted, the call rests on the fitted dose curve; in most records, active means well fitted curve in the direction sought with a large enough effect; inconclusive means small, poorly fitted or top-dose-only effect, or another doubt; inactive means no such curve, though single readings can be large; an effect the other way counts as inactive or inconclusive.

SMILES	Pol beta inh	POLH inh	POLK inh	PI5P4Ka inh	WRN helicase inh	Pol iota inh
Cc1ccc(C(=O)ONc2ccc(N=NC(=O)c3ccccc3O)cc2)cc1	7%	8.9µM*	-21%	?	-35%[57.1 µM]	2%
Clc1cccc(-n2ncc3c(NCCCN4CCOCC4)ncnc32)c1	-15%	-17%	-10%[60.1 µM]	.	.	18%
COc1ccc(CNC(=O)C2CCN(S(=O)(=O)Cc3ccccc3)CC2)cc1	14µM*	-11%	-1%	.	.	7%
O=C(c1nnsc1S(=O)(=O)c1ccc(Cl)cc1)N1CCOCC1	-1%	5%	5%	-5	-36%	103%
Cc1ccccc1NS(=O)(=O)c1c(C(=O)N2CCCCCC2)c(C)n(C)c1C	1%	-22%	-22%	-2	7%	4%
COc1cc(/C=C2\SC(N)=NC2=O)cc(Br)c1O	?	0%	-40%	-71*	-15%	-17%
O=C(Nc1cccnc1)c1cc2c(ccc3ccccc32)o1	32µM*	?	?	-4	?	50µM*
N#Cc1c(-c2ccncc2)c2c([nH]c1=S)CCCC2	-12%	0%	-19%	-60*	-19%	-1%
Cn1cc(/C=C2\SC(=S)N(NC(=O)c3ccccc3)C2=O)c2ccccc21	33%	-16%	-6%	-6	42%	155%
C[C@H](CO)N1C[C@H](C)[C@H](CN(C)C(=O)OCc2ccccc2)OCc2cnnn2CCCC1=O	.	-6%	.	7	-5%	.
COc1ccc(C(=O)Oc2cc(-c3ccc4c(c3)OCO4)cc(=O)c3c(C)oc(C)c23)cc1	?	-11%	-30%	.	.	?
O=C(/C=C/c1cccs1)Nc1sc2c(c1C(=O)O)CCCC2	?	-11%	7%	?	6%	14µM*
CCCCCNC(=O)C1C(=O)Nc2ccccc2C(=O)N1c1ccc(OC)cc1 (centres undefined)	.	.	.	2	0%	.
Cc1cc(C(F)(F)F)c2c(n1)sc1c(O)cc(=O)[nH]c12	-10%	-14%	71µM*	.	-7%[57.1 µM]	3.2µM*
CCc1nnc(NC(=O)c2sc3nc4c(cc3c2N)CCCCCC4)s1	40µM*	40µM*	-43%	-23	-10%[11.6 µM]	25µM*
Oc1ccc(NCc2ccccc2OCc2ccccc2F)cc1	23%	50µM*!	-22%	-23	?	10µM*
O=C(CCn1c(=O)c2sccc2n(Cc2cccc(F)c2)c1=O)NCc1ccc2c(c1)OCO2	?	-21%	-6%	.	.	15%
Cc1ccc(S(=O)(=O)NCc2ccncc2)cc1	4%	-12%	7%	1	3%	3%
O=C(O)CC/C(=N/NC(=O)c1cn(-c2ccccc2)nc1-c1ccccc1)C(=O)O	1%	-10%	-3%	-3	-4%[57.1 µM]	25µM*
NC(Cc1cc(I)c(Oc2ccc(O)c(I)c2)c(I)c1)C(=O)O (centres undefined)	.	.	-6%[60.1 µM]	.	.	.
CC1=Nc2ccccc2/C1=C/c1c(N)n2c(S(=O)(=O)C(C)C)nsc2nc1=O	-16%	?	-21%	-76*	?	50%
CCOC(=O)c1cnc(SSc2ncc(C(=O)OCC)c(N)n2)nc1N	13%	3%	-7%	-71*	1%	-6%
CNc1cnn(-c2ccccc2)c(=O)c1Cl	15%	-5%	-2%	-28	13%	-2%
C=CCNC(=O)CSc1nc2sccc2c(=O)n1-c1ccccc1	?	?	?	-60*	-13%	?
Oc1ccc(/C=N/N2CCCCC2)c(O)c1O	35µM*	-20%	?	?	?	?
SMILES	Pol beta inh	POLH inh	POLK inh	PI5P4Ka inh	WRN helicase inh	Pol iota inh
CC1=CCC2C(=O)N(c3nc4ccccc4n3C)C(=O)C2C1 (centres undefined)	25µM*	?	-24%	.	-14%	?
CCc1cccc(NC(=O)c2cnc(SC)nc2-c2ccccc2)c1	-8%	-25%	-3%	.	.	-5%
CC(C)N(Cc1nccn1C)C(=O)c1cc(COc2ccc(F)cc2Cl)on1	10%	-4%	-3%	-3	-25%	23%
Cc1cc2nc(-c3ccco3)c(CC(C)(C)C)n2c(C)c1Br	.	.	.	-20	-9%	.
O=C(CCc1ccccc1)NNC(=O)c1ccncc1	.	-12%	4%	-7	5%	27%
O=C1CSC(=S)N1N=Cc1ccccc1O	.	?	?	-85*	22µM*	?
CCOC(=O)C1=C(C)NC(=S)NC1c1ccco1 (centres undefined)	0%	?	?	?	?	22µM*
CCc1cc(=O)n2c([nH]c3ccccc32)c1C#N	8%	-5%	7%	?	0%	?
Cc1cccc(N2C(=O)/C(=C/c3cccnc3)SC2=S)c1	1%	-16%	5%	5	-2%	19%
CC(C)N1C(=O)S/C(=C/c2ccc(Sc3nc4ccccc4[nH]3)o2)C1=O	-26%	-20%	-24%	-5	-21%	8%
COc1cc(NC(=O)CCNS(=O)(=O)c2ccc3c(c2)CCN3C(=O)C2CC2)cc(OC)c1	20%	-6%	-2%[60.1 µM]	.	.	3%
O=C1OCCC1=CN1CCCCC1	.	-18%	.	2	-11%	.
COc1ccc2nc(C)cc(N/N=C/c3ccccc3)c2c1	.	?	?	-30	?	-22%
CN(C)S(=O)(=O)N(CC(=O)NCCSCc1ccccc1)c1ccccc1	35µM*	?	?	?	-12%[11.6 µM]	?
CCCNC(=O)c1ccc2snnc2c1	4%	-11%	-10%	-4	1%	-5%
O=[N+]([O-])c1ccc(N=Nc2ccc(O)cc2O)cc1	?	-11%	-5%	-17	-18%	-1%
CCOc1ccc(C(=O)Nc2ccc(C(=O)OCc3cc(=O)n4c(C)csc4n3)cc2)cc1	18µM*	-17%	-6%[60.1 µM]	.	.	?
